Screening data (PubChem)
NR3A LBD binder = binders of NR3A ligand-binding domain, primary screen, biophysical, differential scanning fluorimetry, uHTS; NR3A LBD differential scanning fluorimetry, Tm shift; 0% = protein alone, 100% = glycine-bound protein; Tm shift relative to glycine control, % at 25 µM; hit rate 2.5% among 340,000; Glutamate receptor ionotropic, NMDA 3A (GRIN3A) ligand-binding domain;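 active = melting temperature shift of at least 10% of the positive control shift, at one fixed dose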
ANO1 activ = TMEM16A chloride channel activators or potentiators, primary screen, cell-based, HTS; Anoctamin-1 (Mus musculus), Q8BHY3; AID 623877, 2012; B-score at 10 µM; HEK293 TMEM16A/YFP-H148Q/I152L, iodide quench fluorescence; stronger effect = lower value; hit rate 0.3% among 340,000;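 active = fluorescence-ratio B-score plate-corrected deviation score at least 3 library SD below zero, with starting fluorescence score within 5 deviations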;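 also: channel opened by trigger with iodide after compound preincubation; score built on the fluorescence ratio of max minus min over baseline; more negative score means more quench and so TMEM16A activation or potentiation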
Target sequence (Q8BHY3 whole entry, looked up): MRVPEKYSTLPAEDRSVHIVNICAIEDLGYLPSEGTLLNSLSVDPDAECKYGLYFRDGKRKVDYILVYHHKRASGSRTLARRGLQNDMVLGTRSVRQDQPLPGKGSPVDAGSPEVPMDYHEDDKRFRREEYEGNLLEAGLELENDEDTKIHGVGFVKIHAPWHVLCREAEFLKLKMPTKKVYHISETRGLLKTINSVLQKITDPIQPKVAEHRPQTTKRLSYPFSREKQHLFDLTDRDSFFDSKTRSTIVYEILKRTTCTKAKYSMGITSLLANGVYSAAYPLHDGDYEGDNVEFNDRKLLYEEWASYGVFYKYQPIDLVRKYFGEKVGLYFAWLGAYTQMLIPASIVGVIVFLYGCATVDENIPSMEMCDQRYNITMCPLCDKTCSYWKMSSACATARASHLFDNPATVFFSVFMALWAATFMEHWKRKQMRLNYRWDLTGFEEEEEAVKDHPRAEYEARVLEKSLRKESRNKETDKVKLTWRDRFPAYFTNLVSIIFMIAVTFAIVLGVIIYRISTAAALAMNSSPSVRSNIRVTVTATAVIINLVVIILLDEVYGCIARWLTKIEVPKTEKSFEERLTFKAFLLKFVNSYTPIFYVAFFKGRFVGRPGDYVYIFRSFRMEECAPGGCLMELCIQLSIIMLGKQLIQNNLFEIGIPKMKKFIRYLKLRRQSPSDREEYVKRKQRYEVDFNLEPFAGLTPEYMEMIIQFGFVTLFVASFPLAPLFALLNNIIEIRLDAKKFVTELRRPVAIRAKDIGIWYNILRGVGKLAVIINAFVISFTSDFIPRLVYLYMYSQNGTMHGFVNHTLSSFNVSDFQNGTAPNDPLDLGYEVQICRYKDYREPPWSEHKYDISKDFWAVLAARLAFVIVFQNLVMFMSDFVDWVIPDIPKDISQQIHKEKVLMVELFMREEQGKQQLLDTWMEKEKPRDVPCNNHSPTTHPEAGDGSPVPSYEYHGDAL
TMEM16A inh = TMEM16A chloride channel inhibitors, primary screen, cell-based, HTS | AID 588511, 2011 | HEK293 TMEM16A/YFP iodide influx fluorescence, ionomycin | normalized B-score (activity score, 25-100; higher = stronger inhibition) at 10 µM | hit rate 1.2% among 310,000 | Anoctamin-1 (Mus musculus), Q8BHY3;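 active = ratio plate-corrected score three or more library SD toward inhibition, starting fluorescence score within five deviations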;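 also: score derived from kinetic fluorescence span divided by baseline fluorescence per well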
MPTP block = mitochondrial permeability transition pore inhibitors, primary screen, biochemical, isolated mouse mitochondria, absorbance; Ca2+ swelling absorbance, 30 min; inhibition, % at 10 µM; hit rate 1.4% among 360,000;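 active = inhibition of 50% or more, scaled per plate between neutral and stimulator controls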
CRFBP-R2 agonist = agonists of CRF-BP/CRF-R2 complex, primary screen, cell-based, HEK293, calcium dye fluorescence, uHTS | calcium dye fluorescence (FLIPR); percent of saturating CRF peptide response | hit rate 0.46% among 350,000 | AID 588473, 2011 | activation, % at 13.2 µM | CRF-binding protein / CRF receptor 2 complex (human);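 active = activation of at least 50%, plus an integration ratio under a set limit after plate pattern correction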
CRFBP-R2 block = antagonists of CRF-BP/CRF-R2 complex, primary screen, cell-based, HEK293, calcium dye fluorescence, uHTS; CRF-induced calcium fluorescence; inhibition, % at 11.8 µM; AID 588475, 2011; hit rate 0.59% among 350,000;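 active = inhibition of the ligand-induced calcium signal above about 50% at the single tested concentration, limit read from the data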
Numbers stand for hits; 0 = inactive; - = no result shown. The list is not random: actives were taken first. Their share in the collection is about 5.1%.

SMILES | NR3A LBD binder | ANO1 activ | TMEM16A inh | MPTP block | CRFBP-R2 agonist | CRFBP-R2 block
CCCc1cc(=O)[nH]c(SCCc2ccccc2)n1 | 0 | 0 | 0 | 0 | 0 | 0
O=C(Nc1ccc(-c2nc3c(ccc4ccccc43)o2)cc1)c1ccco1 | 35.0 | 0 | 0 | 0 | 0 | 0
CCc1c(C)nc2nc(SCc3ccccc3)[nH]n2c1=O | 0 | 0 | 0 | 0 | 0 | 0
O=[N+]([O-])c1ccc(Cl)c2cccnc12 | 12.2 | 0 | 0 | 0 | 0 | 0
Cn1c(=O)c(=O)n(C)c2cc(S(=O)(=O)N3CCCC3C(=O)Nc3ccccc3F)ccc21 (stereo unspecified) | 0 | 0 | 0 | 0 | 0 | 0
Cc1ccnc(NC(=O)c2cccc(NC(=O)CC3SC(N4CCCCC4)=NC3=O)c2)c1 (stereo unspecified) | 0 | -37.6 | - | 0 | 0 | 0
CCN(CC)c1ccc(/C=C2\CCC(/C=N/NC(=O)c3ccc(=O)n(C)c3)=C2N2CCOCC2)cc1 | 0 | 0 | 0 | 0 | 96 | 0
Cn1c(SCC(=O)c2ccc3c(c2)Cc2ccccc2-3)nnc1-c1ccccc1 | 0 | 0 | 0 | 0 | 0 | 0
CCCn1c(CCNc2nc(-c3ccc(Cl)c([N+](=O)[O-])c3)cs2)nc2cc(Cl)c(Cl)cc21 | 13.4 | 0 | 0 | 0 | 0 | 0
Cc1cc(Br)cc(C)c1OCC(=O)NNC(=O)c1cccs1 | 13 | 0 | 0 | 0 | 0 | 0
COc1ccc(C(=O)Nc2ccccc2C(=O)Nc2ccncc2)cc1 | 0 | 0 | 0 | 0 | 0 | 0
COc1ccccc1-c1ncn(Cc2cccc(-c3ccccc3)c2)c1-c1cc(C)cc(C)c1 | - | - | - | 0 | - | -
O=C(Nc1nnc([C@@H]2C[C@H](O)[C@@H](CO)O2)s1)Nc1cccc(Cl)c1Cl | - | - | - | 0 | - | -
CS(=O)(=O)C1=NSC2=NC(=O)/C(=C\c3ccc(OC(=O)c4ccco4)cc3)C(=N)N21 | - | - | 0 | - | - | -
Cn1cccc1/C=C1\SC(=Nc2ccc(O)cc2)NC1=O | 0 | 0 | 0 | 0 | 0 | 0
CCCCC(CCC(=O)O)(C(=O)OCC)c1csc(Nc2ccc(C)cc2)n1 (stereo unspecified) | 0 | 0 | 0 | 0 | 0 | 0
CCOc1ccc(NC(=S)NCc2nc3ccccc3[nH]2)cc1 | 0 | 0 | 0 | 0 | 0 | 0
Cc1ccc(Cc2c(-c3cccc(Cl)c3)nc3ccc(Cl)cn23)cc1 | - | - | - | 0 | - | -
CCCCN(CCCC)C1=Nc2ccccc2N/C1=C(/C#N)C(=O)OCC | 17 | 0 | 0 | 0 | 0 | 0
O=C(CNC(=O)c1ccco1)N=Nc1c(O)[nH]c2ccc([N+](=O)[O-])cc12 | 0 | 0 | 0 | 0 | 0 | 0
O=C(COc1ccc([N+](=O)[O-])cc1)Nc1cccnc1 | 0 | 0 | 0 | 0 | 0 | 0
Nc1ccc2c(c1)Cc1cc([N+](=O)[O-])ccc1-2 | 0 | 0 | 0 | 0 | 111 | 0
COc1ccc(OCC(=O)NS(=O)(=O)c2ccc(Cl)cc2)cc1 | 0 | 0 | 0 | 0 | 0 | 0
Cc1ccc(O)c(O)c1 | - | - | 0 | - | - | -
c1ccc(CCNCCCOc2cccc3ccccc23)cc1 | 0 | 0 | 0 | 0 | 0 | 0
SMILES | NR3A LBD binder | ANO1 activ | TMEM16A inh | MPTP block | CRFBP-R2 agonist | CRFBP-R2 block
N#C/C(=C\c1coc2ccc(O)cc2c1=O)C(=O)Nc1nc2ccccc2s1 | 0 | 0 | 0 | 0 | 235.4 | 0
COc1cccc(Oc2ccc(N/C=C/C(=O)C(C)(C)C)cc2)c1 | 0 | 0 | 25 | 0 | 0 | 0
Cc1nc(Cl)cc(N/N=C/c2ccc(O)cc2O)n1 | 18.9 | 0 | 0 | 0 | 0 | 0
COc1ccc(C(=O)Nc2ccnn2C2CCN(C(=O)c3cccnc3)CC2)cc1 | 0 | 0 | 0 | 0 | 0 | 0
COC(=O)CCCn1cc(CN2CC(N3CCN(C)CC3)CS2(=O)=O)nn1 (stereo unspecified) | - | - | - | 0 | - | -
CC(C)(CNC(=O)c1ccc(NS(=O)(=O)c2ccc(Br)cc2)cc1)N1CCOCC1 | 0 | 0 | 0 | 0 | 0 | 0
CC1CC(C)CN(C(=O)CNC(=O)c2ccc3ccccc3c2)C1 (stereo unspecified) | 91.7 | 0 | 0 | 0 | 0 | 0
COc1cc(C(=O)NCCOc2cccc(C)c2)c(Br)c(OC)c1OC | 0 | 0 | 0 | 0 | 0 | 0
O=c1cc(CN2CCN(c3ccccc3O)CC2)nc2sccn12 | 0 | 0 | 0 | 0 | 0 | 0
O=C(NC1CC1)c1ccc(NS(=O)(=O)c2ccc(F)cc2)cc1 | 27 | 0 | 0 | 0 | 0 | 0
CN(C)S(=O)(=O)c1cccc(-c2nnc(SCc3ccc4c(c3)OCCO4)o2)c1 | 0 | -17 | 0 | 0 | 0 | 0
COc1cc(NC(=O)CSc2nc3ccccc3c(=O)n2C)ccc1NC(=O)c1ccco1 | 13 | 0 | 0 | 0 | 0 | 0
O=C(COc1ccccc1Br)Nc1ccc(S(=O)(=O)N2CCCC2)cc1 | 0 | 0 | - | 0 | 0 | 0
COc1ccc(-c2csc(NC(=S)NC(=O)c3cccs3)n2)cc1Br | 38 | 0 | 0 | 0 | 0 | 0
O=C(NCC1CCCCC1)c1cc([N+](=O)[O-])ccc1N1CCOCC1 | 0 | 0 | 0 | 0 | 0 | 0
COc1ccc(-n2nnnc2-c2cccnc2)cc1 | 15 | 0 | 0 | 0 | 0 | 0
CCOc1ccc(C(CCc2ccccc2)NC(=O)c2ccccc2OC)cc1OCC (stereo unspecified) | 0 | 0 | 0 | 0 | 0 | 76
Cc1cc(C)n(C(=O)CNC(=O)c2ccccc2Br)n1 | 0 | 0 | 0 | 0 | 0 | 97
O=C(Cc1ccccc1)NC(=S)Nc1cccc(C(F)(F)F)c1 | 0 | 0 | 0 | 0 | 0 | 0
Cc1ccc2c(c1)c1c(n2CC(O)Cn2c(C)nc3ccccc32)/C(=N\O)CCC1 (stereo unspecified) | 0 | -12 | 100 | 0 | 0 | 0
COCCn1c(SCC(=O)Nc2cccc(C(=O)OC)c2)nc2ccccc2c1=O | 0 | 0 | 0 | 0 | 0 | 71
Cc1ccc(OCC(=O)NNC(=S)NC(=O)c2cccs2)c(C)c1 | 0 | 0 | 0 | 0 | 50 | 0
O=C(CCn1nnc2ccccc21)N1CCN(c2ccccc2)CC1 | 0 | 0 | 0 | 0 | 0 | 94.7
CCOc1cc(/C=C2\C(=O)N(c3nc(-c4ccc(Br)cc4)cs3)N=C2c2ccccc2)ccc1O | 16 | 0 | 0 | 0 | 0 | 0
COCCn1c(C)cc(C(=O)COC(=O)c2cc3c(s2)CCC3)c1C | 0 | 0 | 0 | 0 | 0 | 64
O=C(c1ccc(Cl)cc1Cl)N1CCC(C(=O)N2CCOCC2)CC1 | 0 | 0 | 0 | 0 | 0 | 0
COc1ccc(S(=O)(=O)N2CCCCCC2)cc1C(=O)N1CCN(C(C)=O)CC1 | - | - | - | 0 | 0 | 0
